DT40 TDP1 no CPT: qHTS for Inhibitors of human tyrosyl-DNA phosphodiesterase 1 (TDP1): qHTS in cells in absence of CPT; DT40 Tdp1-/- hTDP1 cells, no CPT, ATP luminescence, 48 h; Potency, µM (highest dose often 46.2 µM), inactives show at the top dose activity change, negative = growth inhibition, usual class: inhibitors; AID 686978, 2013; 15% of 420,000 active; also: potency is read from the fitted curve at half-maximal effect; nearly all actives have a fitted effect of over 55% in size
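Chicken DT40 Tdp1-/- cells stably complemented with human TDP1 were seeded at 400 cells/well with DMSO in place of 20 nM camptothecin. After compound pinning, cells grew at least 48 hr at 37 °C; viability read by CellTiter-Glo luminescence.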
TDP1 cell CPT: growth inhibition of DT40 Tdp1-/-;hTDP1 cells with camptothecin (screen for TDP1 inhibitors); chicken DT40 Tdp1-/-;hTDP1 cells + 20 nM CPT, ATP luminescence, 48 h; 12% of 420,000 active; Potency, µM (series often up to 46.2 µM), without a hit: at the top dose activity change, negative = growth inhibition, usual class: inhibitors; also: potency is read from the fitted curve at half-maximal effect; nearly all actives have a fitted effect of over 55% in size
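Chicken DT40 Tdp1-/- cells complemented with human TDP1, 400 cells/well, exposed to compounds plus 20 nM camptothecin for at least 48 h at 37 C; viability read as ATP content by CellTiter-Glo luminescence.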
ELG1 repair inh: blocks ELG1-dependent DNA repair in HEK293T cells | 2.3% of 330,000 active | HEK293T ELG1-luciferase reporter, luminescence, 16 h; DNA damage induced by 5-fluorouridine | Potency, µM (titrated, usually from 46.1 µM), for inactives: at the top dose activity change, negative = inhibition, actives largely listed as inhibitors; also: potency is read from the fitted curve at half-maximal effect; nearly all actives have a fitted effect of over 55% in size
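In this reporter screen, reduction of luminescence relative to DMSO vehicle indicated activity. Compounds and 5-fluorouridine were added together to 2,000 cells per well, incubated for 16 hr at 37 °C, then developed with ONE-Glo.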
RORg inh: inhibitors of mouse ROR gamma transcriptional activity; Drosophila S2 Gal4-RORgamma UAS-luciferase reporter, 20 h; Potency, µM (titrated, usually from 53.6 µM), inactives show at the highest dose activity change, negative = inhibition, usual class: inhibitors; 5.4% of 310,000 active; also: potency is read from the fitted curve at half-maximal effect; nearly all actives have a fitted effect of over 60% in size
Target sequence (P51450 whole entry, looked up, the tested form may be a part): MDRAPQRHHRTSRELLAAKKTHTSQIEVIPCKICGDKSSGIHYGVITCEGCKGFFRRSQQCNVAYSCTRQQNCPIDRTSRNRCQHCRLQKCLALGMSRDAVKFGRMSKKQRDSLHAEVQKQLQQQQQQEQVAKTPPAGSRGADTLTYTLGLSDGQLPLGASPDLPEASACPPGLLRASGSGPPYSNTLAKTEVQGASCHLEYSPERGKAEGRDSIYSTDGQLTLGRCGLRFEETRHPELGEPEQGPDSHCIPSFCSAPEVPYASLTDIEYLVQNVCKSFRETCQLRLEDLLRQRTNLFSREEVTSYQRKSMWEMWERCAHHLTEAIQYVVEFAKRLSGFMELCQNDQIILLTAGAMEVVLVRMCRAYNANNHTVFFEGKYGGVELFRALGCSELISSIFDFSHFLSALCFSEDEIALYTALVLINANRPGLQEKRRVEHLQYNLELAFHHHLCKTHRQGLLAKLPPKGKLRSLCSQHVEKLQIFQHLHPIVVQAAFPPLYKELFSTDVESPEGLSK
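Luciferase reporter read in Schneider cells carrying Gal4-RORγ (mouse) and UAS-Photinus luciferase; cells given compound 1 h before 700 uM copper sulfate induction, then incubated 20 h at ambient temperature.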
IL-1B inflam inh: inflammasome signaling inhibition, IL-1 beta readout; THP-1 LPS/ATP IL-1B secretion, AlphaLISA, 16 h; stronger effect = lower value; activity change, % at 57.5 µM; 4.7% of 360,000 active; in the data active = activity change below about -50%; inconclusive = mostly about -30% to -49%
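Secreted IL-1B measured by AlphaLISA bead assay after 16 h compound exposure of THP-1 cells; compounds (final up to 57.5 uM) added 1 h before LPS (250 ng/mL) and ATP (1.25 mM) stimulation; lower signal means less secretion.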
VP16 counter: counter-screen for ROR gamma inhibitors: Gal4-VP16 reporter. Drosophila S2 Gal4-VP16 UAS-luciferase, luminescence, 20 h. Potency, µM (top dose mostly 53.6 µM), without a hit: at the highest dose activity, negative = inhibition, most hits filed as inhibitors. 3.5% of 310,000 active. AID 2546;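 also: Gal4-VP16 expression switched on by copper sulfate through the metallothionein promoter; potency is read from the fitted curve at half-maximal effect; nearly all actives have a fitted effect of over 50% in size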
The depositor's hits bear a star; ? = inconclusive; . = no result given. This is a sample that favours compounds with a hit; in the whole collection about 21% have one here. Unless noted, calls follow the shape of the dose curve; as a rule, active = well fitted curve in the direction sought with a large enough effect; inconclusive = small, poorly fitted or top-dose-only effect, or another doubt; inactive = no such curve, though single readings can be large; an effect the other way counts as inactive or inconclusive. % is scaled to controls: 0 for no effect and ±100 for the full control effect.

SMILES	DT40 TDP1 no CPT	TDP1 cell CPT	ELG1 repair inh	RORg inh	IL-1B inflam inh	VP16 counter
CC(C)Nc1nc(Cl)nc(N(C#N)CN2C(=O)c3ccccc3S2(=O)=O)n1	18.4µM*	25.9µM*	2.4%	-12.6%	?	17.2%
CC(=O)Nc1ccc(C(=O)OCC(=O)N(c2ccccc2)C2CCCCC2)cc1	23.1µM*	?	?	.	-27.1	.
S=C1NC[C@H](CC2CCCCC2)N1CC1CCCCC1	23.1µM*	20.6µM*	?	0.891µM*	0.0	5.01µM*
COc1ccccc1NC(=O)c1cc(-c2cc(OC)c(OC)c(OC)c2)nc2ccccc12	7.31µM*	9.2µM*	?	0.4%	-3.4	?
Cc1ccc(Cl)c2c1=NC(=O)C=2c1[nH]c(=S)[nH]c1O	5.1%	-5.4%	-4.9%	-3.1%	-1.7	-13.9%
Cc1ccc(CN2CCN(/N=C/c3cc(Br)cc(Br)c3O)CC2)cc1	20.6µM*	?	7.2%	?	-12.2	2.7%
CC(C)CC(=O)O/N=C1\C(=O)N(c2ccccc2)c2ccccc21	23.1µM*	20.6µM*	7.1%	2.9%	-64.1*	0.1%
O=C(Nc1ccc2[nH]c(=S)sc2c1)c1ccccc1	-5.2%	11.6%	?	-23.5%	-17.6	9.8%
CC(Oc1ccc(Cl)cc1)C(=O)Nc1ccc(S(=O)(=O)Nc2nccs2)cc1 (stereo not drawn)	-4.4%	2.7%	0.9%	47.3%	-2.5	-6.4%
C=CCNCCCOc1ccc(Cl)cc1Br	?	?	21.9%	-3.3%	?	0.8%
CCn1c2ccccc2c2cc(NC(=O)CNCC3CCCO3)ccc21 (stereo not drawn)	?	?	2.9%	17.1%	-52.1*	-14.7%
Cc1cc(NS(=O)(=O)c2cn(C)c(C)n2)ccc1Br	-11.0%	?	.	.	.	.
COC(=O)c1ccc(COc2cccc3c2CCN(Cc2ccccc2)C3=O)o1	?	?	23.1µM*	130.2%	-3.2	-11.3%
CCNC(=O)N1CCN(C(=O)NCC)CC1	2.8%	-3.8%	-1.0%	-7.0%	3.5	-0.6%
Cc1cccn2c(=O)cc(CSc3nnc(NC(=O)COc4ccccc4)s3)nc12	-12.8%	4.3%	.	.	.	.
CCOc1ccc(NC(=S)Nc2ccc(C)c([N+](=O)[O-])c2)cc1	?	-4.4%	-7.9%	14.1µM*	-17.8	?
N#Cc1cccnc1N1CCN(C(=O)c2ccc3c(c2)S(=O)(=O)c2ccccc2C3=O)CC1	?	25.9µM*	.	.	?	.
O=C(c1ccc2ccccc2c1)c1cccc(F)c1C(=O)O	-9.7%	27.0%	.	.	11.8	.
CC(=O)Oc1cc(-c2coc3cc(OC(C)=O)c(OC(C)=O)c(OC(C)=O)c3c2=O)cc(OC(C)=O)c1OC(C)=O	?	?	.	-27.4%	.	-14.0%
CC(C)N(C)c1ncnc2c1ncn2[C@H]1CN(Cc2ccncc2)C[C@@H](CO)O1	23.1µM*	23.1µM*	.	.	15.1	.
O=C(NCCN1CCCCC1)c1ccc(F)cc1Cl	24.9%	-14.0%	7.4%	.	0.0	.
COc1ccc(C(=O)Nc2cc(-c3ccc(C)cc3)no2)cc1	?	-29.8%	2.1%	3.16µM*	9.8	-23.5%
CCCCCCC(C)OC(=O)Nc1cccc2ccccc12 (stereo not drawn)	?	-2.1%	?	-4.4%	4.5	-3.4%
Cc1cccc(N2CCCn3c2nc2c3c(=O)n(CCN3CCOCC3)c(=O)n2C)c1	?	20.6µM*	?	0.6%	24.5	-0.2%
CCn1c2ccccc2c2cc(NC(=O)CN3CCCC3)ccc21	-22.1%	-13.6%	12.6%	-11.0%	-69.4*	4.5%

High-throughput results (PubChem BioAssay)
